From PubChem
Tau ThT inhib: inhibitors of human tau fibril formation, thioflavin T binding; P10636; AID 1460; Potency, µM (doses to about 57.4 µM), for the others: at the highest dose activity, negative = inhibition, usual class: inhibitors; recombinant tau K18 P301L, heparin-induced fibrillization, ThT fluorescence; 270,000 tested, 2.1% active; further: nearly all actives have a fitted effect of over 55% in size
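Heparin-induced (20 uM) aggregation of recombinant human K18 P301L tau, 15 uM unlabeled with 0.24 uM labeled, pH 7 acetate buffer, 6 hr at 37 C with compound. Fibrils quantified by 30 uM ThT fluorescence after 1 hr ambient incubation.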
Tau fluor counter: counter-screen for tau fibril formation inhibitors. Potency, µM (titrated, usually from 57.7 µM), for inactives: at the top dose activity change, negative = decrease. 280,000 tested, 0.93% active. AID 1463. tau K18 P301L (four-repeat tau fragment) Alexa594 fluorescence, heparin fibrillization; further: nearly all actives have a fitted effect of over 55% in size
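Human K18 P301L tau (15 uM unlabeled plus 0.24 uM Alexa 594-labeled, final) in 100 mM sodium acetate pH 7 was mixed with compound and 20 uM heparin and incubated 6 hr at 37 C.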
Tau fibril FP: blocks human tau fibril formation measured by polarization; P10636; K18 P301L tau heparin fibrillization, Alexa594 FP, 6 h; Potency, µM (top dose mostly 57.7 µM), for the others: top-dose activity, negative = inhibition, hits mostly inhibitors; 280,000 tested, 0.39% active; AID 1468; further: nearly all actives have a fitted effect of over 55% in size
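K18 P301L tau (15 uM unlabeled/0.24 uM Alexa 594-labeled, final) + compound + heparin 20 uM final; 100 mM NaOAc pH 7; 6 hr 37 C; ThT 30 uM final added, 1 hr RT; FP ex 555/em 632 nm.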
TR SRC2 fluor cs: counter-screen for TRb-SRC2 inhibitors: fluorescence interference; 280,000 tested, 0.29% active; TRb/SRC2 Texas Red total fluorescence interference; AID 1479; Potency, µM (titrated, usually from 106 µM), without a hit: top-dose fluorescence change, negative = quenching; active means well fitted curve in either direction with a large enough effect; inconclusive means small, poorly fitted or top-dose-only effect
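Flags fluorescent or light-absorbing compounds by total fluorescence, S + 2P, at 555 nm excitation and 632 nm emission. Mixture: 20 nM Texas Red SRC2 peptide, 0.6 uM human TRb LBD, 1 uM T3, 5% DMSO; compound exposure 5 h at ambient temperature.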
TRb SRC2 PPI: TRbeta-SRC2 interaction inhibition; P10828; TRbeta-SRC2 peptide binding, fluorescence polarization; receptor liganded with 1 µM T3; Potency, µM (titrated, usually from 106 µM), for inactives: at the top dose activity change, negative = inhibition, actives largely listed as inhibitors; 280,000 tested, 0.065% active;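 further: plate controls were bound peptide for no effect and peptide without receptor for full effect; nearly all actives have a fitted effect of over 50% in size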
Target sequence (P10828 whole entry, looked up): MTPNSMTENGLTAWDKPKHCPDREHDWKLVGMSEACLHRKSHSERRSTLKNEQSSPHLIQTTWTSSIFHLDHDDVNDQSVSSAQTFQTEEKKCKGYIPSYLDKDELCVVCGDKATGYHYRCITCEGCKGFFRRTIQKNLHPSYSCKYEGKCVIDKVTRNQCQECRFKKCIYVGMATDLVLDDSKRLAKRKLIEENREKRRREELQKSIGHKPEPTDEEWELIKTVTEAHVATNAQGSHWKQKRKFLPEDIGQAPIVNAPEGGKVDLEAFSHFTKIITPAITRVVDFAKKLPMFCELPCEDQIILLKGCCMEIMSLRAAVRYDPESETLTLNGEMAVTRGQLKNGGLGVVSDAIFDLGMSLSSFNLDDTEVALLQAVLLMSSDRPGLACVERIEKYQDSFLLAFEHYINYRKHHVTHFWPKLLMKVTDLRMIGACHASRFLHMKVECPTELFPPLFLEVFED
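Fluorescence polarization of 20 nM Texas Red SRC2 peptide with 0.6 uM human TRb ligand-binding domain, in Tris buffer with 1uM T3 and 5% DMSO. Incubated 5 hr ambient; normalized to unbound and bound controls.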
JMJD2E inh: inhibitors of human JMJD2E histone demethylase | B2RXH2 | 230,000 tested, 1.6% active | JMJD2E catalytic domain, FDH-coupled NADH fluorescence (FDH is formaldehyde dehydrogenase) | Potency, µM (doses to about 57.1 µM), inactives show at the top dose activity change, negative = inhibition, actives largely listed as inhibitors | AID 2147; active means well fitted inhibition curve with a large enough effect, not every such curve was filed as active; inconclusive means small, poorly fitted or top-dose-only effect, or another doubt; inactive means no such curve, though single readings can be large or run the other way;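 further: 0% = wells with enzyme and -100% = buffer wells without enzyme; nearly all actives have a fitted effect of over 50% in size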
Target sequence (B2RXH2 1-337 limits assumed): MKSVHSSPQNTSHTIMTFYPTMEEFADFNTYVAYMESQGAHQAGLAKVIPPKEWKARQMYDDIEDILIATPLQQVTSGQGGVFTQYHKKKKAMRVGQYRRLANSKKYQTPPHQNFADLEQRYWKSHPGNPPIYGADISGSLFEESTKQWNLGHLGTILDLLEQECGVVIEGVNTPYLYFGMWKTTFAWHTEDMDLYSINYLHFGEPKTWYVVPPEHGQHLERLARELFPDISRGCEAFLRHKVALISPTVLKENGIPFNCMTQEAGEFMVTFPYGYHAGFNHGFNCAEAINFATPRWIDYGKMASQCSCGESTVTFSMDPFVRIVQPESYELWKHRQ
Starred values were filed as active, the others as inactive; ? = inconclusive; nt = no result given; [ ] = remark or other dose. A selection: hits, their analogues and other compounds. The true share with any hit is near 3.5%. Unless noted, the call rests on the fitted dose curve; in most records, active means well fitted curve in the direction sought with a large enough effect; inconclusive means small, poorly fitted or top-dose-only effect, or another doubt; inactive means no such curve, though single readings can be large; an effect the other way counts as inactive or inconclusive. Unless noted, on the % scale 0 is the no-effect control and ±100 the full control effect; potency means the concentration at half of the fitted maximal effect.

SMILES | Tau ThT inhib | Tau fluor counter | Tau fibril FP | TR SRC2 fluor cs | TRb SRC2 PPI | JMJD2E inh
CCN(CC)c1ccc([C@H]2[C@@H]3CCCC[C@]3(O)CCN2CC(=O)NCc2ccco2)cc1 | -16.2% | -4.7% | 5.7% | -1.8% | 9.8% | -8.7%
CC(Oc1ccc(/C=N/NC(=O)Cc2cccc3ccccc23)cc1)C(=O)O (stereo unspecified) | -11.3% | -7.2% | -2.2% | -0.7% | -0.4% | -29.6%
CCN1CCc2nc3sc(C(=O)Nc4cccc(Cl)c4C)c(N)c3cc2C1 | 10µM* | ? | 4.3% | 2.4% | -1.4% | nt
Cc1ccc(C(=O)NNC(=S)Nc2cccc(Cl)c2Cl)cc1[N+](=O)[O-] | 25.1µM* | ? | 7.4% | -23.3% | 16.4% | 4.5%
CC(=C\c1ccccc1)/C=C1/SC(=O)N(CCCC(=O)Nc2ccc(C(=O)O)cc2)C1=O | ? | -3.1% | -4.4% | -0.4% | -1.0% | 5.5%
CC(=O)c1ccc(NC(=S)Nc2cccc3cnccc23)cc1 | ? | -23.3% | -15.8% | 1.6% | 4.8% | 17.8µM*
Cc1ccc(OCCSCc2nnc(NC(=O)Nc3cccc(Cl)c3)s2)cc1 | 10.1% | ? | 15.8µM* | -2.9% | 3.7% | 1.0%
CCOC(=O)/C(C#N)=C1/C(=O)N(Cc2ccccc2)c2ccccc21 | ? | -12.0% | -2.3% | -4.2% | -5.9% | -24.8%
CCS(=O)(=O)c1nnnn1-c1ccccc1S(C)(=O)=O | -10.1% | 1.2% | 1.9% | -3.7% | -6.1% | 9.6%
Cc1ccc(NCc2nnc(SCC(N)=O)n2CC2CCCO2)c(C)c1 (stereo unspecified) | -3.2% | 3.6% | 6.0% | -1.6% | -14.7% | -0.5%
CC(Cc1cccs1)NC(=O)Nc1ccc(Cl)cc1 (stereo unspecified) | -4.8% | -28.6% | -11.3% | 0.6% | 0.5% | 6.5%
COCCNC(=O)Cn1cc(/C=N/NC(=O)c2ccc(Oc3ccc(O)cc3)cc2)c2ccccc21 | ? | 17.8µM*[quencher] | 15.7% | 0.8% | -1.6% | -1.1%
COc1ccc(CN=Cc2[nH]c3ccc(Br)c(Cl)c3c2O)cc1 | 15.8µM* | ? | ? | -2.3% | 3.0% | -8.0%
CC(C)NC(=S)N/N=C/c1cc(Br)ccc1O | -11.5% | ? | 14.4% | 1.2% | -8.5% | 25.1µM*
COc1ccc(-c2csc(N3N=C(C)C(C)C3=O)n2)cc1 (stereo unspecified) | ? | -10.2% | 2.7% | -2.3% | -3.3% | -3.6%
Cc1cccc(CCNC(=O)C2CCC(CNS(=O)(=O)c3c(C)cc(C)cc3C)CC2)c1 (stereo unspecified) | -17.2% | -0.3% | 5.4% | -3.3% | -3.1% | nt
O=C(N/N=C/C(Cl)=C/c1ccc([N+](=O)[O-])cc1)C(=O)Nc1ccccc1C(=O)O | 3.16µM* | ? | -6.9% | -6.7% | 0.8% | -26.2%
OC(COc1ccc2cc(Br)ccc2c1)CN1CCOCC1 (stereo unspecified) | -3.9% | -4.0% | 2.6% | 0.1% | 7.7% | 8.5%
N[C@@H](CO)C(=O)NNCc1ccc(O)c(O)c1O | nt | nt | nt | -1.7% | -1.5% | 7.94µM*
O=C(CN1CCCCC1)Nc1nnc(-c2ccc([N+](=O)[O-])cc2)s1 | 12.6µM* | -15.3% | -2.2% | -6.3% | 3.4% | -2.1%
COc1cc(/C=C(/C#N)c2nc(-c3cc4ccccc4oc3=O)cs2)cc([N+](=O)[O-])c1O | ? | ? | ? | -0.6% | -0.8% | 13.1%
O=C(Cc1ccccc1F)N1CCC(c2nc3c(nnn3Cc3cccc(Cl)c3)c(=O)[nH]2)CC1 | -12.0% | -9.3% | -1.2% | -2.7% | 1.4% | nt
O=[N+]([O-])c1ccc(-c2nc(-c3cccs3)c(-c3cccs3)[nH]2)cc1 | 5.62µM* | 7.94µM*[quencher] | ? | -2.4%[53 µM] | -11.3%[53 µM] | -19.0%
COC(=O)c1[nH]c2cc(OC)c(OC)cc2c1NC(=O)Oc1ccccc1 | ? | -17.8% | -10.6% | -7.2% | -2.8% | ?
O=[N+]([O-])c1ccc(N=Nc2ccc(O)cc2O)cc1 | 2.51µM* | 14.1µM*[quencher] | -12.9% | -15.9% | 9.0% | -5.5%
SMILES | Tau ThT inhib | Tau fluor counter | Tau fibril FP | TR SRC2 fluor cs | TRb SRC2 PPI | JMJD2E inh
COC(=O)C1=C(C(=O)OC)SC(=C2C(=S)C(C)(C)N(C(=O)CC(C)C)c3ccccc32)S1 | 1.12µM* | ? | ? | 0.2% | -10.7% | 4.1%
CCn1c(=O)c2cc(C(=O)NCCCOC)sc2c2ccccc21 | -12.1% | -14.8% | -2.3% | ? | -2.8% | nt
CC1(C)Nc2ccc(O)cc2-c2c1ssc2=S | 11.2µM* | ? | ? | -14.7% | -22.4% | -12.8%
C=CCNC(=S)/C(=C(/[O-])c1ccc([N+](=O)[O-])cc1)[n+]1ccccc1 | ? | -18.2% | ? | 1.9% | 10.2% | 22.4µM*
COc1ccc2nc(C)cc(SCC(=O)N/N=C/c3cccc4ccccc34)c2c1 | ? | -16.8% | 3.0% | 0.7% | -17.6% | -25.6%
CS(=O)(=O)c1ccc(C(=O)Nc2ccc(N3CCOCC3)cc2)c(Cl)c1 | ? | -12.7% | 0.2% | 1.2% | 5.9% | 0.3%
COc1cc(OC)c(-c2c3cc(O)c(=O)cc-3oc3cc(O)c(O)cc23)cc1OC | 12.6µM* | -24.3% | ? | 39.8µM*[fluorescent] | ? | 5.01µM*
C1=Cc2ccccc2Nc2ccccc21 | ? | -29.5% | 14.2% | -3.6% | -0.7% | 5.5%
CC(CNC(=O)CN1C(=O)c2cccnc2Oc2ccc(Cl)cc21)c1ccccc1 (stereo unspecified) | -11.1% | -9.8% | ? | 8.8% | 0.9% | nt
COC(=O)c1c(C(=O)OC)c2cccc3cc(-c4ccccc4)c4ccc1c4n32 | 3.55µM* | ? | -13.6% | -1.7% | -19.1% | 2.51µM*
COc1ccc2c(c1)OCC(Cc1ccc(OC)c(OC)c1)C2=O (stereo unspecified) | ? | -23.5% | -4.9% | -2.3% | 4.3% | -0.5%
CCS(=O)(=O)c1ncc(Cl)c(C(=O)Nc2ccc(S(=O)(=O)N(C)c3ccccc3)cc2)n1 | ? | -20.3% | ? | -13.0% | 1.7% | nt
CCN(CC)S(=O)(=O)c1ccc(NC(=O)Nc2cccc(C(F)(F)F)c2)cc1 | -4.2% | ? | 7.94µM* | -0.9% | 2.4% | -3.6%
CCN1/C(=C/c2ccc3cc(C)ccc3[n+]2CC)Sc2ccccc21 | 17.8µM* | 14.1% | ? | -0.5% | 3.9% | -3.6%
